# The entries come from a sample that favours the strongest signals as a whole.
# B1: Codakine (Codakia orbicularis), Q3KVL7_9BIVA (protein)
# chain: MKILVAVFLVLVVVGTAAAGCPDGWTQFLDLCYIYQSAKASWASAQSSCQALGGILAEPDTACENEVLIHMCRENGDAGSFGPWLGGQKVGGAWQWSSSGAAFDYLRWGPNEPNNSGGNEDCLHYNWLSWNDLRCHYQASYLCQRAAE
# Legend:
# Assay in all cases: glycan array binding signal (z-score within array); higher = stronger binding
# Conditions in all cases: glycan notation: IUPAC condensed, linker removed
# [1] = molecular target: Fuc(a1-2)Gal(b1-4)Glc
# How it was run: (§1)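 The binding signal is a Z-score computed within each array and averaged over linkers. Arrays of the same protein sequence at different concentrations or buffers were also averaged together. Data originate from 3228 arrays in the Consortium for Functional Glycomics database, kept only where the protein sequence was available.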
# [2] = molecular target: Fuc(a1-2)Gal(b1-4)GlcNAc(b1-3)Gal(b1-4)GlcNAc(b1-3)Gal(b1-4)GlcNAc
# How it was run: as §1
# [3] = molecular target: Fuc(a1-2)[Gal(a1-3)]Gal(b1-4)GlcNAc
# How it was run: as §1
# [4] = molecular target: Fuc(a1-3)[Gal(b1-4)]GlcNAc(b1-2)Man(a1-6)[Gal(b1-4)GlcNAc(b1-2)Man(a1-3)]Man(b1-4)GlcNAc(b1-4)GlcNAc
# How it was run: as §1
# [5] = molecular target: Fuc(a1-3)[Gal(b1-4)]GlcNAc(b1-4)Gal(b1-4)[Fuc(a1-3)]GlcNAc
# How it was run: as §1
# [6] = molecular target: Gal(a1-3)GalNAc
# How it was run: as §1
# [7] = molecular target: Gal(b1-3)[Fuc(a1-4)]GlcNAc
# How it was run: as §1
# [8] = molecular target: Gal(b1-4)GalNAc(a1-3)[Fuc(a1-2)]Gal(b1-4)GlcNAc
# How it was run: as §1
# [9] = molecular target: Gal(b1-4)GlcNAc
# How it was run: as §1
# [10] = molecular target: Gal(b1-4)GlcNAc(b1-2)Man(a1-3)[Gal(b1-4)GlcNAc(b1-2)Man(a1-6)]Man(b1-4)GlcNAc(b1-4)GlcNAc
# How it was run: as §1
# [11] = molecular target: Gal(b1-4)GlcNAc(b1-3)Gal(b1-3)GlcNAc
# How it was run: as §1
# [12] = molecular target: Glc(a1-6)Glc(a1-6)Glc
# How it was run: as §1
# [13] = molecular target: GlcA(b1-6)Gal
# How it was run: as §1
# [14] = molecular target: GlcNAc(b1-2)Gal(b1-3)GalNAc
# How it was run: as §1
# [15] = molecular target: Man(a1-3)[Man(a1-6)]Man(b1-4)GlcNAc(b1-4)GlcNAc
# How it was run: as §1
# [16] = molecular target: Man(a1-6)Man
# How it was run: as §1
# [17] = molecular target: Neu5Ac(a2-3)Gal(b1-3)[Fuc(a1-4)]GlcNAc
# How it was run: as §1
# [18] = molecular target: Neu5Ac(a2-3)Gal(b1-4)GlcNAc(b1-2)Man(a1-3)[GlcNAc(b1-2)Man(b1-4)GlcNAc(b1-2)Man(a1-6)]Man(b1-4)GlcNAc(b1-4)GlcNAc
# How it was run: as §1
# [19] = molecular target: Neu5Ac(a2-3)Gal(b1-4)GlcNAc(b1-2)Man(a1-3)[Neu5Ac(a2-6)Gal(b1-4)GlcNAc(b1-2)Man(a1-6)]Man(b1-4)GlcNAc(b1-4)GlcNAc
# How it was run: as §1
# [20] = molecular target: Neu5Ac(a2-6)Gal(b1-4)GlcNAc
# How it was run: as §1
# [21] = molecular target: Neu5Ac(b2-6)GalNAc
# How it was run: as §1
# [22] = molecular target: Neu5Gc(a2-3)Gal(b1-3)[Fuc(a1-4)]GlcNAc
# How it was run: as §1
# [23] = molecular target: Neu5Gc(a2-3)Gal(b1-4)[Fuc(a1-3)]GlcNAc
# How it was run: as §1
# [24] = molecular target: Neu5Gc(a2-6)Gal(b1-4)GlcNAc
# How it was run: as §1
binder,measurement,setting,value
B1,glycan array binding signal (z-score),[1],-0.26
same,glycan array binding signal (z-score),[2],-0.235
same,glycan array binding signal (z-score),[3],-0.342
same,glycan array binding signal (z-score),[4],6.48
same,glycan array binding signal (z-score),[5],-0.321
same,glycan array binding signal (z-score),[6],-0.298
same,glycan array binding signal (z-score),[7],-0.203
same,glycan array binding signal (z-score),[8],-0.419
same,glycan array binding signal (z-score),[9],-0.3
same,glycan array binding signal (z-score),[10],4.02
same,glycan array binding signal (z-score),[11],-0.239
same,glycan array binding signal (z-score),[12],-0.317
same,glycan array binding signal (z-score),[13],-0.302
same,glycan array binding signal (z-score),[14],-0.276
same,glycan array binding signal (z-score),[15],4.3
same,glycan array binding signal (z-score),[16],0.449
same,glycan array binding signal (z-score),[17],-0.34
same,glycan array binding signal (z-score),[18],4.82
same,glycan array binding signal (z-score),[19],4.57
same,glycan array binding signal (z-score),[20],-0.224
same,glycan array binding signal (z-score),[21],-0.238
same,glycan array binding signal (z-score),[22],-0.265
same,glycan array binding signal (z-score),[23],-0.234
same,glycan array binding signal (z-score),[24],-0.289

# Source: the supplement of paper PMC8728848
